Test results reported in the supplement of paper PMC11417369.
± gives the standard deviation of the averaged measurements. The full ranking holds about 25,000 sequences; the median of “ln(normalized median fluorescence intensity)” is about 8.6, and the highest 2% start at about 10. For the sample, the highest values were picked, then their nearest neighbours and some sequences at random.

Each sequence was assayed on PfAP2-EXP AP2 domain (GST-tagged) (assay: gcPBM binding intensity (ln(normalized median fluorescence intensity)); higher = stronger DNA binding).
Summary of the method: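 Binding intensity is the highest Masliner-normalised natural-log median intensity over replicate spots in either probe orientation. To obtain it, GST-tagged P. falciparum DNA-binding domains made in E. coli were incubated for 1 h on an Agilent 4 × 180k array of primer-extended double-stranded 36-bp intergenic genomic probes plus negative controls. Detection used Alexa488 anti-GST antibody with scanning at 488 nm.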

| Sequence | gcPBM binding intensity (ln) |
| --- | --- |
| TAATTTTTTATATATTGTACAAATAATATATGATGT [XGTACX_site268] | 8.46 ± 0.23 |
| TTTTGAAGCTTTAAAACATATATATATATATATATA [CACACA_negctrl_site184] | 10.3 ± 0.4 |
| TACTTTCAAAAGATCACACATATATATATATATATA [CACACA_site5630] | 10.39 ± 0.085 |
| AACATAAAAAAAATATGTACATATATAATATATATA [XGTACX_site3764] | 8.85 ± 0.23 |
| GAATAATCTAGAAACACACAAACACGACAAAAGAAA [CACACA_site4135] | 8.93 ± 0.55 |
| AAAAAAAAAAAAAAATGTACATATATATAAATATAT [XGTACX_site6768] | 8.34 ± 0.4 |
| TATATATATATATATGCATGTACATATATTTGTTAT [TGCATGCA_site379] | 10.3 ± 0.17 |
| TATACAGATGGACACACACACATATATATATATATA [CACACA_site5272] | 10.2 ± 0.3 |
| TTGGTATAAAATTATAGTACATAAGGTAAATATAAA [XGTACX_site4698] | 8.56 ± 0.33 |
| TAATATACATATATATGTACATATATATATATATAT [XGTACX_site2684] | 9.93 ± 0.35 |
| TTATATACATAAAAATGTACTTTTTATAAAATATAT [XGTACX_site8281] | 8.21 ± 0.18 |
| TAGATAGATTAAAATACATGCATATTATTAAAAAAT [TGCATGCA_site739] | 8.84 ± 0.13 |
| TTACGATTATACAAAAGTACATGTATTACACAATAT [XGTACX_site5138] | 8.6 ± 0.33 |
| TATATGCAAAATGTCACACATGTGATAAATACATAT [CACACA_site4302] | 8.72 ± 0.36 |
| TTTATTATCTTATTCACACACATATATAAATATGTA [CACACA_site7369] | 8.58 ± 0.4 |
| TAAATATATATATACACACACATACACAAAAAAAAA [CACACA_site3580] | 8.73 ± 0.42 |
| AACTATAATTAAAGGATGCACTTGAAGGCATTTCAA [GTGCAC_site9689] | 8.34 ± 0.35 |
| TTATTAATATTGCATGCACACTATATAATAATTGAA [CACACA_site8258] | 10.11 ± 0.057 |
| TTTCAAAAATGAGTTACACACACACGGATATAAATA [CACACA_site7116] | 8.88 ± 0.56 |
| ATTCTAAATAATAAGAGTACAAATAATATGGAGAAG [XGTACX_site5209] | 9.12 ± 0.51 |
| TATATATATATATATGTACACACATCAATCATATTA [CACACA_site8594] | 10.1 ± 0.36 |
| GAGAAATGGGGACACACACACATATTATATATATAT [CACACA_site4943] | 9.71 ± 0.2 |
| AAATAAAATAAAATAAAATAAAATAAAATAAAATAA [XGTACX_negctrl_site142] | 8.49 ± 0.28 |
| TTATAATAAATATATAAAAAAAAAAAAAAAAAAAAA [CACACA_negctrl_site1639] | 7.97 ± 0.23 |

| Sequence | gcPBM binding intensity (ln) |
| --- | --- |
| GTTACATACAGATACACACACATATATATATATATA [CACACA_site4652] | 10.2 ± 0.15 |
| TTTTTTTTTTTTTTTTGTACGTAAAAAAATATATAC [XGTACX_site1290] | 8.36 ± 0.22 |
| ATATATATATGTTACTGTACTAATTTATATGTTAAT [XGTACX_site3341] | 9.665 ± 0.064 |
| GTATATAATTTATATTGTACGCATATTATTATCATT [XGTACX_site7277] | 8.57 ± 0.25 |
| AAATTAAATGTAAGCACACATAAATTATACGCATAT [CACACA_site3335] | 8.6 ± 0.38 |
| ATAATATTATTATAATGTACATATTTCGATATAAAT [XGTACX_site8808] | 8.61 ± 0.42 |
| ATATATATATATATGTGTACATATGTATATATATCT [XGTACX_site2930] | 10.1 ± 0.4 |
| AATGGTAATCCACATACACACACACCGACACATATA [CACACA_site8876] | 8.72 ± 0.49 |
| TCCACACAATTTATAACATGCAAAAAGGCAATAATA [TGCATGCA_site773] | 8.69 ± 0.42 |
| TATTATTGTTGTTCATGTACACACTATAATAAAAGC [XGTACX_site8957] | 8.64 ± 0.4 |
| ATGAAGATTTAAAAATGTACATATGATCTATGTCCT [XGTACX_site8409] | 8.38 ± 0.36 |
| TGTAATAAATAGTACACACACACATATATATATATT [CACACA_site1388] | 8.73 ± 0.38 |
| TTTTTTTTTTTGGTTACACACATTTGTATATTCTCA [CACACA_site134] | 8.69 ± 0.49 |
| GATCTTTAAATTTATTGTACATAAATGTATATGTTA [XGTACX_site1107] | 8.59 ± 0.45 |
| ATTTCCTGGCTACTGTGTACTGACCTCCAGACTGCT [XGTACX_site2005] | 8.81 ± 0.55 |
| TTTAAGCAAAAACACACACACATATATATATATATA [CACACA_site349] | 10.1 ± 0.41 |
| TTTTTAATTTTTTTTAAACACACACCGTACATTCAA [CACACA_site7925] | 8.54 ± 0.38 |
| TATATTAAGAAACACACACACATATATATATATATA [CACACA_site1609] | 10.2 ± 0.3 |
| AATTTTAATTATATCACACATAATATATACCAAAAA [CACACA_site6011] | 8.51 ± 0.38 |
| AAAAATAAAAAATATAAAAATATAAAAATATAAAAA [XGTACX_negctrl_site51] | 8.32 ± 0.38 |
| AAAAAATAAATAAATACACACAAATATATATATATA [CACACA_site2543] | 10.2 ± 0.071 |
| ATATATATATATATATGTACATAAATATAAATTTAA [XGTACX_site8715] | 10.2 ± 0.24 |
| TTTGGGATAAAACAAAGTACTAACAAAATATATAAT [XGTACX_site8240] | 8.85 ± 0.47 |
| ATATAAATGTATATGACACACATATATATATATATA [CACACA_site889] | 9.91 ± 0.3 |

| Sequence | gcPBM binding intensity (ln) |
| --- | --- |
| GTAATACCCAAACACACACACATACCCATATATATA [CACACA_site5510] | 8.88 ± 0.52 |
| TAACATAGCAATGTTTCACACACAAGAAAAAATACA [CACACA_site8747] | 8.84 ± 0.45 |
| AATAATTTTTTAAACACACACACATATATATATATA [CACACA_site95] | 10.1 ± 0.3 |
| AAATTTTAATTAGGAACACACATATATATATATATA [CACACA_site5673] | 10.2 ± 0.24 |
| TATATATATATATATGCATGCCATATGATATATATA [TGCATGCA_site109] | 10.3 ± 0.27 |
| TTATTTTATTTTTTTGTGCACATATATATTTATAAA [GTGCAC_site9615] | 9.15 ± 0.21 |
| TAGAAATATATTTATTGTACATTGTATATATTATAT [XGTACX_site7584] | 8.35 ± 0.48 |
| ATATATATATATATGTGTACATATTTTTTTGAAGTG [XGTACX_site248] | 10.1 ± 0.29 |
| AAACATATAAACATATGTACATATAAACATATATAC [XGTACX_site5026] | 8.64 ± 0.33 |
| TCAAAGCACCCATACACACACATATATATATATATA [CACACA_site4317] | 10.3 ± 0.19 |
| ATTATATATAAATATACACACATATATAAAATACAT [CACACA_site5298] | 8.39 ± 0.28 |
| CCACTAATAAATATTACACACATATAGATTTATATT [CACACA_site7465] | 8.41 ± 0.44 |
| CAGACATATTAAAAGAGTACATATATATATATATAT [XGTACX_site1158] | 10.3 ± 0.28 |
| ATTTTTTATTGTTATAAAAAAAAAATTAAACAATTA [CACACA_negctrl_site1077] | 8.19 ± 0.46 |
| TTCTGTCAATATGCTTGTACGAAATATTTCGTAATT [XGTACX_site3182] | 8.87 ± 0.4 |
| CATGATATATAAATATGTACATATATATATATATAT [XGTACX_site1760] | 10.2 ± 0.23 |
| AATAAGTTATTATTTTGTACACATAAATAATACGTT [XGTACX_site814] | 8.32 ± 0.3 |
| TTCAAATATAAATACACACACATAGCTACAAAATAA [CACACA_site4172] | 8.95 ± 0.42 |
| TTACAAATATTATAATGTACCCATTTTTTTTGCCTT [XGTACX_site6612] | 8.47 ± 0.39 |
| AATATACAAAATATCACACATATAAAATAATATATA [CACACA_site6067] | 8.27 ± 0.5 |
| AACATATTTATATACACACACATATTTATATGAAAT [CACACA_site6268] | 8.39 ± 0.33 |
| AAAAAAAACGGACACACACACATACCCATACATACA [CACACA_site5574] | 8.78 ± 0.49 |
| ATTTAAAATGGTTATACACACATAAAAGGGGAAATG [CACACA_site2649] | 8.95 ± 0.57 |
| ATTTGTTACGGACATGCATGCGAATCAGGGTATATA [TGCATGCA_site154] | 10.1 ± 0.28 |
